From the supplement of paper PMC12067093, “Discovery and optimisation of a covalent ligand for TRIM25 and its application to targeted protein ubiquitination” (Chemical Science, 2025)
Targets with the largest changes are over-represented here; the source holds about 21,000 in all.

compound: Cc1cc(ccc1-c1ccccc1)C(=O)N1CCCN(CC1)C(=O)CCl [compound 10]; test: probe-labelled cysteine peptide fold change vs DMSO (competition) (log2 fold change); higher = less target engagement (more negative = stronger competition); conditions: 10 µM; THP-1; incubation time: 4 h
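Further: competitive profiling in live THP-1 cells: cysteine peptides tagged with an iodoacetamide desthiobiotin (IA-DTB) probe, intensity after compound treatment relative to DMSO-treated cells.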

Chain of UniProt Q15067 (Q15067 whole entry, looked up): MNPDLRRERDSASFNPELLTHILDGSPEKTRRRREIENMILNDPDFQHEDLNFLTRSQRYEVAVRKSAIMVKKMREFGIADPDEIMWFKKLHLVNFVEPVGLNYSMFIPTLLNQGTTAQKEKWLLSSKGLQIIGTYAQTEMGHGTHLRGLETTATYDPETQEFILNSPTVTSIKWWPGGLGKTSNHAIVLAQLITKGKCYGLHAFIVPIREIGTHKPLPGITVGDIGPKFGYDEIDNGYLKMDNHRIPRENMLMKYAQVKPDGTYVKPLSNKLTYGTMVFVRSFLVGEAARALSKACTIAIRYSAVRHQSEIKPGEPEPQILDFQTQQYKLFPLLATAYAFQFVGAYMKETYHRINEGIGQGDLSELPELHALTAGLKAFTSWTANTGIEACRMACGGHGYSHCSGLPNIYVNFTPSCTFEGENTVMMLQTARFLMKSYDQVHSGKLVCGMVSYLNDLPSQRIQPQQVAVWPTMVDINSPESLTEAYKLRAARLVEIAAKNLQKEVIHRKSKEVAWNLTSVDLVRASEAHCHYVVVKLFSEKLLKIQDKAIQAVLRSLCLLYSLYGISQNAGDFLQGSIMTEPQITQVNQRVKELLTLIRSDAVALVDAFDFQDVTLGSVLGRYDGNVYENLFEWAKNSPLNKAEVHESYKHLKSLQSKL
Chain of UniProt Q93050 (Q93050 whole entry, looked up): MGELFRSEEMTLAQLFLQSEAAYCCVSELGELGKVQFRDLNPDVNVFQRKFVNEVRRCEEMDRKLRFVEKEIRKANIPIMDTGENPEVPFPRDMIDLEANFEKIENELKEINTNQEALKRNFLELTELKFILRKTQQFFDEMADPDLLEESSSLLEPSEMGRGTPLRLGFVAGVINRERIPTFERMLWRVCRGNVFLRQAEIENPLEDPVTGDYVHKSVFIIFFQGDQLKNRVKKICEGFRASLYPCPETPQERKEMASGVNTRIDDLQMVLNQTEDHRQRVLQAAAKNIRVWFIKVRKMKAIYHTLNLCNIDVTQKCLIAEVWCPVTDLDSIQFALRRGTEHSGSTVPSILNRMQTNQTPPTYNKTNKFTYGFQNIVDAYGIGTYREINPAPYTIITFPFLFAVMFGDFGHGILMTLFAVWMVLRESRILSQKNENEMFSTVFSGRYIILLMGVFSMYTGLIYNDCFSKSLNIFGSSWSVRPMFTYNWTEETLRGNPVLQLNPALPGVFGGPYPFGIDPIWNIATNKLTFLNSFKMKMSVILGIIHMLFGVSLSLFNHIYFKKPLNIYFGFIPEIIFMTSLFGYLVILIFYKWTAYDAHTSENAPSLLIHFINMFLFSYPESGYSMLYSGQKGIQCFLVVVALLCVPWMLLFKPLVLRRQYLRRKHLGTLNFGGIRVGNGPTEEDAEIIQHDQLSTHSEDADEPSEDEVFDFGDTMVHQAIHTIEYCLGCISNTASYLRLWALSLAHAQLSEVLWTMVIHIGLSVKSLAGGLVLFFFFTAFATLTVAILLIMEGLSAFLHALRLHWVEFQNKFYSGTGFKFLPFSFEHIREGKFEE
Chain of UniProt P14550 (P14550 whole entry, looked up): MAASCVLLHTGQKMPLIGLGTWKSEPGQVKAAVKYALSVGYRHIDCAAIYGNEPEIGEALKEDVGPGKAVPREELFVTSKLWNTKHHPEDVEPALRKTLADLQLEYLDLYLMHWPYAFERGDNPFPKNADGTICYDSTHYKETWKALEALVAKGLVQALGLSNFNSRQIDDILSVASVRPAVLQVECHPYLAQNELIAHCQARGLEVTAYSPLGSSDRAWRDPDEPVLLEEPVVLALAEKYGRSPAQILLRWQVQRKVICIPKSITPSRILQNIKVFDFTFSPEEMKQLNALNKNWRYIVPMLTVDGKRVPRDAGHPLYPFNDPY
Chain of UniProt O14983 (O14983 whole entry, looked up): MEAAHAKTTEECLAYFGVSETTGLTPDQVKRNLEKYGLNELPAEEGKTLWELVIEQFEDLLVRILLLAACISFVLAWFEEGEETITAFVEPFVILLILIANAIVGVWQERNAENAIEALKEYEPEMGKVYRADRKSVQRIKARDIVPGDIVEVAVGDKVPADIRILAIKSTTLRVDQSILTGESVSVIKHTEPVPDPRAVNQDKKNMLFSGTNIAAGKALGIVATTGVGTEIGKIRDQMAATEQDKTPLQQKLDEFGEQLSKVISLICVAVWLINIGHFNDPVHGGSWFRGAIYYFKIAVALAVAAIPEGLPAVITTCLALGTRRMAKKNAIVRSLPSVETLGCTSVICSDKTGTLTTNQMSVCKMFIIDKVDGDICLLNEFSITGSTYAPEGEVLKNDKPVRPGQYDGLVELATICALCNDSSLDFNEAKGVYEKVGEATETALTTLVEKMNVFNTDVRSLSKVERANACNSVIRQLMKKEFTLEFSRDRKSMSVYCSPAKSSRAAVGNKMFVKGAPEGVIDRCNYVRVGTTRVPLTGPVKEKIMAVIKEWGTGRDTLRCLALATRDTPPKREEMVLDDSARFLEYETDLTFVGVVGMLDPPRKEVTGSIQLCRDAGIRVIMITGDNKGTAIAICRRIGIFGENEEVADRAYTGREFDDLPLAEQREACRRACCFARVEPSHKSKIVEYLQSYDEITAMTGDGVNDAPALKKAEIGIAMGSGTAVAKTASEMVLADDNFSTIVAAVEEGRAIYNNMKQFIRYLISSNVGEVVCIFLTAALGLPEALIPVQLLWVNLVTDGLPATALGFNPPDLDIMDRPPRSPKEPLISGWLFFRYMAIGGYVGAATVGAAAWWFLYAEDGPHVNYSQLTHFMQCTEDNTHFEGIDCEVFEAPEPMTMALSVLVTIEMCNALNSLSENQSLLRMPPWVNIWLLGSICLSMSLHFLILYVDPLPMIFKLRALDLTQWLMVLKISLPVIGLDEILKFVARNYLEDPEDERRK
Chain of UniProt P54886 (P54886 whole entry, looked up): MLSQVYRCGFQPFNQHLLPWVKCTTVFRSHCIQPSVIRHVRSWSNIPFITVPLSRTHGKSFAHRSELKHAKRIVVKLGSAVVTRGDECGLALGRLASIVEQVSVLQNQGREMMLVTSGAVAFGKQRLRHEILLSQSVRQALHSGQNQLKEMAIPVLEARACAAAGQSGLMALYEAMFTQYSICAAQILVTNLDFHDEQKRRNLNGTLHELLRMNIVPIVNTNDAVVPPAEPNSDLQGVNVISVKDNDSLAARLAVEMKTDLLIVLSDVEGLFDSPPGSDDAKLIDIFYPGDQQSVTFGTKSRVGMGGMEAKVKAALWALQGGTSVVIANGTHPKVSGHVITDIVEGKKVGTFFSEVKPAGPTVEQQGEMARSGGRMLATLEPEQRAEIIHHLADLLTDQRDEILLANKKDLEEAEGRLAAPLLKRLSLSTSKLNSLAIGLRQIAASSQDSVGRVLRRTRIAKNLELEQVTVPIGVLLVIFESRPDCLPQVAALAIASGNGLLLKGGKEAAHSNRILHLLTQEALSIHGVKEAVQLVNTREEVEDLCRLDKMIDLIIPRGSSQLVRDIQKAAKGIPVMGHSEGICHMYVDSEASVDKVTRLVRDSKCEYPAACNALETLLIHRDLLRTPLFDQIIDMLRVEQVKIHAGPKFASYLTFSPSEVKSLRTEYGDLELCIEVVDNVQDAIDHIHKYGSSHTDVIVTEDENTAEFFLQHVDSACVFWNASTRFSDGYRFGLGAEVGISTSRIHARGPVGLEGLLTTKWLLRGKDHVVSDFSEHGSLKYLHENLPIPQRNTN
Chain of UniProt Q6ULP2 (Q6ULP2 whole entry, looked up): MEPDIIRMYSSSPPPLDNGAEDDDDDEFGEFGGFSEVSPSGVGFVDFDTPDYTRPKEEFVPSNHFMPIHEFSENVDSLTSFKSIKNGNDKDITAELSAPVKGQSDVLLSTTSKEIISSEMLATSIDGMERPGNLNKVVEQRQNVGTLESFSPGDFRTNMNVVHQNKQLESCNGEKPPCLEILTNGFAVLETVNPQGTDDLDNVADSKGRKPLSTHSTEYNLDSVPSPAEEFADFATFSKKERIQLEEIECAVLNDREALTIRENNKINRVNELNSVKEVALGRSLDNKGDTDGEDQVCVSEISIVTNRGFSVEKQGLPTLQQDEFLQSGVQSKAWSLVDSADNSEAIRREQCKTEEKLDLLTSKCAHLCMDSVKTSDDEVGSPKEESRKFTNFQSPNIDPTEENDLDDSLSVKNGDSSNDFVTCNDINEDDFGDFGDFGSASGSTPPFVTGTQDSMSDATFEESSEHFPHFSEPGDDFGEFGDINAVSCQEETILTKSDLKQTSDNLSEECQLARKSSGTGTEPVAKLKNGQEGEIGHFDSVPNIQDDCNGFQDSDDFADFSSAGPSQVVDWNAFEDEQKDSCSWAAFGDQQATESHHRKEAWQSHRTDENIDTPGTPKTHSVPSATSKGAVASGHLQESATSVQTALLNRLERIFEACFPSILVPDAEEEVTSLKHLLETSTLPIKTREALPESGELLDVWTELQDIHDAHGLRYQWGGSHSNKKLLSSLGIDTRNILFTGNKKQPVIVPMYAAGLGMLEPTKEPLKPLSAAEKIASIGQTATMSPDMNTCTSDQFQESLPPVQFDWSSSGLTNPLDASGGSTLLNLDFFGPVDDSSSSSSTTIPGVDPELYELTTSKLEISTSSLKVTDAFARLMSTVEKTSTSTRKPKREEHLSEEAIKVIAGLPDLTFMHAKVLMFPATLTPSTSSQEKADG
Chain of UniProt O00170 (O00170 whole entry, looked up): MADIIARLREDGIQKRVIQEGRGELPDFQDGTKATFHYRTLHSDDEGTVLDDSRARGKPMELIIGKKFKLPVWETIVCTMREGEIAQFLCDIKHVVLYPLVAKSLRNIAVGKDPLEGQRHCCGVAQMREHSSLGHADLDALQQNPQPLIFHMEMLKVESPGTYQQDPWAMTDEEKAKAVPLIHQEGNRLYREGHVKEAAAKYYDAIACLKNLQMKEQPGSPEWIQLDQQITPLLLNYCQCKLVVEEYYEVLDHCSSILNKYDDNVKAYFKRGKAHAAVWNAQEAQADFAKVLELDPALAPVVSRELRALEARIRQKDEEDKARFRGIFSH
Chain of UniProt O00244 (O00244 whole entry, looked up): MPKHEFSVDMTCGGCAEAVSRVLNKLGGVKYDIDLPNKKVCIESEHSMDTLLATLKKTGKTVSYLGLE

Target	probe-labelled cysteine peptide fold change
AGL_P35573_486_ELICWGDSVK (UniProt P35573)	0.0938
AKR1B1_P15121_45_HIDCAHVYQNENEVGVAIQEK (UniProt P15121)	0.0652
ANKFY1_Q9P2R3_742_AIDENNEPTACFLIR (UniProt Q9P2R3)	-0.0754
ATP6V0A1_Q93050_58_RCEEMDR (UniProt Q93050)	0.102
ALCAM_Q13740_270_CLGNGNPPPEEFLFYLPGQPEGIR (UniProt Q13740)	-0.0239
ARL6IP4_Q66PJ3-3_220_NCSASTSQER (UniProt Q66PJ3)	-0.274
ANKMY2_Q8IV38_390_LDVNSNCVNEEQPEAEVGISQK (UniProt Q8IV38)	-0.281
ATM_Q13315_2770_SGVLEWCTGTVPIGEFLVNNEDGAHKR (UniProt Q13315)	0.0886
ARHGEF6_Q15052_530_IVVHCNNNQDFQEWLEQLNR (UniProt Q15052)	0.0109
ASPSCR1_Q9BZE9_224+225_GDLSRPEDADTSGPCCEHTQEK (UniProt Q9BZE9)	-0.786
ARHGAP25_P42331_448_CFLTSAFQGANSSK (UniProt P42331)	-0.526
ACOX1_Q15067_392_AFTSWTANTGIEACR (UniProt Q15067)	0.0592
AKR1A1_P14550_46_HIDCAAIYGNEPEIGEALKEDVGPGK (UniProt P14550)	-0.393
AKR1B1_P15121_299+304_VCALLSCTSHK (UniProt P15121)	-0.497
ANXA4_P09525_315_KVLLVLCGGDD (UniProt P09525)	-0.0611
ATIC_P31939_101_VVACNLYPFVK (UniProt P31939)	0.119

Target	probe-labelled cysteine peptide fold change
AKR1B1_P15121_299_VCALLSCTSHK (UniProt P15121)	-0.208
AFTPH_Q6ULP2_659_IFEACFPSILVPDAEEEVTSLK (UniProt Q6ULP2)	0.0219
AIP_O00170_121+122_HCCGVAQMR (UniProt O00170)	-0.298
AP1G1_O43747_392_ELLYFLDSCEPEFK (UniProt O43747)	0.183
ADAM9_Q13443_539_DCFIEVNSK (UniProt Q13443)	-0.0729
ATP2B1_P20020_547_TECALLGLLLDLKR (UniProt P20020)	-0.138
ATP2A1_O14983_349_SLPSVETLGCTSVICSDK (UniProt O14983)	-0.0681
ARNT_P27540_269_CGSSSVDPVSVNR (UniProt P27540)	-0.375
APBB1IP_Q7Z5R6_401_YLCCDDTR (UniProt Q7Z5R6)	-0.318
ATOX1_O00244_41_VCIESEHSMDTLLATLKK (UniProt O00244)	0.237
ATP2B1_P20020_463+473_HLDACETMGNATAICSDK (UniProt P20020)	-0.241
ALDOA_P04075_339_RALANSLACQGK (UniProt P04075)	-0.187
ANKRD11_Q6UB99_1339_ESACLPEK (UniProt Q6UB99)	-0.0313
ARHGEF7_Q14155_490_TLGNVTYMSQVLIQCAGSEEK (UniProt Q14155)	-0.204
ALDH18A1_P54886_674_SLRTEYGDLELCIEVVDNVQDAIDHIHK (UniProt P54886)	0.115
